PGC1a acetyl inh = inhibitors of PGC1a acetylation signal, primary screen, cell-based, U2OS, AlphaScreen, inhibitor mode; AlphaScreen anti-acetyl-lysine; with virally co-expressed GCN5 acetyltransferase; inhibition, % at 15.6 µM; hit rate 0.17% among 350,000; AID 651687, 2012;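 active = every replicate shows inhibition of at least 40%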;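 note: 0% = neutral control wells and 100% = positive control wells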
SIRT5 block = SIRT5 desuccinylase inhibitors, primary screen, biochemical, fluorescence imaging, single point, set 5. AID 652115, 2013. NAD-dependent protein deacylase sirtuin-5, mitochondrial (Homo sapiens), Q9NXA8. inhibition, % at 15 µM. Purified SirT5, succinyl-peptide AMC, trypsin-coupled fluorescence. hit rate 1.1% among 330,000; in the data active = inhibition above about 15%
Target sequence (Q9NXA8 whole entry, looked up): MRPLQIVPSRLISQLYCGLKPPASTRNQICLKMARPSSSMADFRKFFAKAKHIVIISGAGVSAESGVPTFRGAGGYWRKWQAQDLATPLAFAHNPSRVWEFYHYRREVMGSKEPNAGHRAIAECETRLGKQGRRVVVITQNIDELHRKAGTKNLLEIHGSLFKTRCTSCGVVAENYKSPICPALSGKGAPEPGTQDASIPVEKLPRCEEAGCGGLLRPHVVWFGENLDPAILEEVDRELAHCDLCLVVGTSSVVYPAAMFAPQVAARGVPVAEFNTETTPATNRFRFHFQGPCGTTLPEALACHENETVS
Ecoli rRNA inh = reduced GFP signal of wild-type E. coli, primary screen, bacterial rRNA inhibitor project, GFP/RFP fluorescence, OD600, single point; E. coli WT GFP vs humanized-ribosome RFP mutants, 24 h; stronger effect = lower value; DMSO median 0, no signal -100; GFP signal change (wild-type ribosome), % (no concentration beside the values); hit rate 1.6% among 350,000; AID 720706, 2013;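 active = significant combined selectivity score with lowered wild-type GFP, culture density cut under 30%, mutant RFP and density less affected; inactive = any of these conditions unmet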
PAX8 inh HTS = inhibitors of PAX8-driven TPO luciferase reporter, primary screen, RMG-I cells, single concentration; inhibition, % at 12.6 µM; SteadyGlo, 24 h; hit rate 1.2% among 360,000;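 active = mean replicate inhibition at least 60% with every replicate also reaching 60%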;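 note: luciferase light reporting Pax8 driven TPO promoter activity; plate controls were median of neutral control wells for no effect and mitoxantrone controls for full effect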
EWS-Fli inh = EWS/Fli-driven NR0B1 reporter inhibitors, primary screen, A673 cells, NR0B1 luciferase, luminescence, MLPCN library; viability-normalised; hit rate 0.67% among 350,000; inhibition, % at 12.6 µM; AID 651661, 2012;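 active = mean inhibition of at least 50% after viability correction, with every replicate also passing that limit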;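 note: firefly luciferase signal divided by Alamar Blue viability fluorescence both relative to DMSO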
LGR2 inh = inhibitors of bursicon-induced LGR2 CRE-luciferase signal, primary screen, cell-based, HEK293, CRE-luciferase reporter, bursicon stimulation; AID 720647, 2013; bursicon-stimulated, 4 h; hit rate 0.35% among 380,000; inhibition, % at 9.99 µM;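 active = drop in luminescence signal, shown as inhibition above about 50% in the replicate tests, limit read from the data, passing the limit was not always enough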;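 note: agonist challenge used bursicon conditioned medium at about half maximal strength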
Starred values were filed as active, the others as inactive; nt = no result given. An excerpt weighted towards active compounds, which were near 3.4% of everything screened.

SMILES | PGC1a acetyl inh | SIRT5 block | Ecoli rRNA inh | PAX8 inh HTS | EWS-Fli inh | LGR2 inh
CCCNC(=O)Nc1ccc2c(c1)C(=O)N(C)C[C@H](OC)[C@@H](C)CN(Cc1ccccc1)[C@@H](C)CO2 | -13.2 | nt | -4.1 | nt | 2.4 | 1.4
CCOC(=O)CSc1nnc(-c2cc(OC)c(OC)c(OC)c2)o1 | -4.2 | -4.7 | 0.5 | 11.0 | 7.6 | 0.3
Cc1cc(Cl)ccc1C(=O)C1CCCN(C(=O)c2ccoc2)C1 (centres undefined) | nt | -1.1 | -25.4* | 10.3 | 0.3 | -1.2
Cc1ccnc(NC(=O)c2ccc(OCC3CCCO3)cc2)c1 (centres undefined) | nt | -1.6 | -1.7 | 48.8 | 69.9* | 0.1
CCOc1cc(/C=C/c2cccc[n+]2C)ccc1O | -1.9 | 1.6 | -0.4 | -23.0 | 17.7 | 9.0
N#CCC(=O)N/N=C/c1cn(Cc2cccc3ccccc23)c2ccccc12 | -1.6 | -1.3 | 7.7 | 25.7 | 52.6* | -10.0
C[C@@H]1CCCCO[C@@H](CN(C)CC2CCCCC2)[C@@H](C)CN([C@H](C)CO)C(=O)c2cc(NC(=O)Nc3ccccc3)ccc2O1 | 12.7 | 9.3 | 4.6 | -2.5 | 3.4 | 13.7
C[C@H]1CN([C@@H](C)CO)C(=O)c2cccc(N(C)C)c2O[C@@H]1CN(C)Cc1ccc(C(=O)Nc2ccccc2N)cc1 | -26.4 | 2.5 | 1.4 | 19.8 | 13.2 | -11.6
CCCn1c(N2CCN(C(=O)Nc3ccc(Cl)cc3)CC2)nc2ccccc21 | 6.6 | 0.0 | -26.2* | -0.7 | 2.8 | -8.2
CCOc1ccc(S(=O)(=O)Nc2cc(SCC(=O)O)c(O)c3ccccc23)cc1 | nt | 0.7 | -34.9 | 53.3 | 5.1 | 18.5
O=S(=O)(CCc1ccncc1)c1ccc(Cl)cc1 | nt | 26.6* | 4.3 | 0.7 | 4.0 | 9.1
CCN(c1ccccc1)S(=O)(=O)c1ccc2c(c1)N(C(C)=O)CCS2 | -8.3 | -2.4 | -25.9* | -21.5 | -10.2 | -2.1
C[C@H]1CCCCO[C@H](CN(C)CC2CCCCC2)[C@@H](C)CN([C@@H](C)CO)C(=O)c2cc(NC(=O)Nc3ccccc3)ccc2O1 | 3.4 | 1.1 | -8.0 | 68.5* | -0.4 | 14.2
COc1ccc2c3c(n(C)c2c1)[C@H](CO)NCC31CN(C(=O)Nc2ccc3c(c2)OCO3)C1 | -5.8 | nt | 0.7 | nt | -9.0 | -11.0
Cc1ccc(S(=O)(=O)Nc2ccc3c(c2)C(=O)N(C)[C@H]2CC[C@H](CC(=O)O)O[C@@H]2CO3)cc1 | 2.5 | 0.6 | 6.8 | -12.1 | 5.0 | -15.4
O=[N+]([O-])c1cccc(-c2nnc(-c3ccc4c(c3)OCO4)o2)c1 | nt | -5.1 | 9.9 | 143.8* | -97.2 | -33.6
COC(=O)C1=C(C)N(Cc2cccc(C(F)(F)F)c2)C(=NCc2ccc(C(F)(F)F)cc2)NC1c1cccc(F)c1 (centres undefined) | nt | nt | -63.7 | 73.8* | 48.7 | nt
CCOC(=O)c1ccc(NC(=S)NCCc2ccc(OC)c(OC)c2)cc1 | nt | -1.0 | -27.5* | 3.5 | 6.2 | -0.2
CN(C)CCNC(=O)C(=O)c1c(-c2ccccc2)cc2ccccn12 | 1.8 | -3.5 | 20.5 | -5.3 | -3.2 | 16.4
CCCN(C)C[C@H]1Oc2cc(-c3ccncc3)ccc2S(=O)(=O)N([C@H](C)CO)C[C@H]1C | -9.0 | 16.6* | 0.5 | nt | 6.4 | 23.3
COc1cccc(/C=N/Nc2ccc(S(=O)(=O)O)cc2)c1O | 5.3 | nt | nt | nt | nt | nt
CC1CC(C)CN(C(=O)c2ccc(-c3ccc([N+](=O)[O-])cc3)o2)C1 (centres undefined) | -0.4 | -1.0 | -20.9* | -79.6 | -55.3 | 6.2
CCCNC(=O)N1C[C@@H](C)[C@H](OC)CN(C)C(=O)c2cc(NC(=O)C3CCC3)ccc2OC[C@H]1C | -9.8 | nt | 2.3 | nt | 4.3 | -4.2
O=C(Cn1ncc(Cl)c(Cl)c1=O)N1CCc2ccccc21 | -26.5 | -1.6 | -4.3 | 65.6* | 54.4* | 70.5*
Cc1ccc(Cl)c(NC(=O)COC(=O)c2ccccc2C(=O)c2ccc(Cl)c([N+](=O)[O-])c2)c1Cl | 33.9 | nt | nt | 16.3 | nt | -0.7

High-throughput results from PubChem.
